Assay results taken from PubChem BioAssay (Tox21).
Results filed as inconclusive are left out. Calls of active or inactive are those of the source. The call rests on the fitted dose curve; in most records, active means well fitted cell-killing curve with a large enough effect in the repeat runs (not every such curve was filed as active); inconclusive means weak or mixed curves, or effect the other way; inactive means no such curve, though single readings can be large or run the other way.

Assay: qHTS assay to identify small molecule antagonists of the estrogen related receptor signaling pathway with the pleiotropic PPARgamma coactivator (PGC) from Tox21 10K library - cell viability counter screen (AID 1224840); further: nearly all actives have a fitted effect of over 40% in size
Settings: PGC/ERR reporter cells viability, CellTiter-Fluor, 17.5 h; series mostly up to 92.4 µM
Text: National Center for Advancing Translational Sciences [NCATS]
NIH Chemical Genomics Center [NCGC]
U.S. Environmental Protection Agency [EPA]
National Institutes of Environmental Health Sciences [NIEHS]
National Toxicology Program [NTP]
U.S. Food and Drug Administration [FDA]
Estrogen related receptors (ERRs), the first orphan nuclear receptors discovered, play an important role in the control of cellular energy metabolism. ERRs are required for high-energy production in response to the environmental challenges. The pleiotropic PPARgamma coactivator (PGC) is a major partner of ERR and a key regulator in energy homeostasis. Together they have been implicated in the etiology of metabolic disorders such as Type 2 diabetes and metabolic syndrome. ERR-alpha was also identified as an adverse marker for breast cancer progression; ERR-alpha-positive tumors have a poor prognosis. To screen and to identify environmental compounds that perturb the ERR and PGC/ERR signaling pathways could provide valuable information for potential therapeutic or preventive measures in the treatment of metabolic disease. To differentiate true PGC/ERR antagonists or agonist from cytotoxic substances, the assay is multiplexed with cell viability assay.
Tox21 Assay Protocol Summary:
The PGC/ERR cells were dispensed at 2,000 cells/5 ul/well in 1536-well white plates using a Multidrop dispenser. After the assay plates were incubated at a 37 C/5% CO2 incubator for 6 hours, 23 nL of compounds dissolved in DMSO, positive and negative controls or DMSO only was transferred to the assay plate by a pin tool. The plates were incubated at 37 C for 17.5 hours. 1 ul/well of CellTiter-Fluor reagent was added into the assay plates using a Flying Reagent Dispenser. After 30-minute incubation at 37 C/5% CO2, the fluorescence intensity in the plates was measured using a ViewLux plate reader.
For COCCOCCOCCOCCOCCO, the outcome was “inactive”.
With O=C1CC(c2ccc(Cl)cc2)CC(=O)N1 the outcome was “inactive”.
For Cc1cccc2nccnc12, the outcome was “inactive”.
In the case of CC(=O)c1sc(C)nc1C, the outcome is reported as “inactive”.
For CCC(C)(CCC(C)C)C(=O)O (stereo not given), the outcome was “inactive”.
In the case of CC1COc2ccccc2N1 (stereo not given), the outcome is reported as “inactive”.
In the case of CCCC/C=C\CCCCCCCCCC=O, the outcome is reported as “inactive”.
With CCCN1C[C@H](CSC)C[C@@H]2c3cccc4[nH]cc(c34)C[C@H]21 the outcome was “inactive”.
For CC(CO)c1ccccc1 (stereo not given), the outcome was “inactive”.
In the case of O=C(NCC(O)CO)c1c(I)c(C(=O)NCC(O)CO)c(I)c(N(CCO)C(=O)CO)c1I (stereo not given), the outcome is reported as “inactive”.
In the case of Cc1ccccc1OCC(O)CO (stereo not given), the outcome is reported as “inactive”.
In the case of C#CC(C)N(C)C(=O)Nc1ccc(Cl)cc1 (stereo not given), the outcome is reported as “inactive”.
In the case of COCCOCCOCCOCCO, the outcome is reported as “inactive”.
With C=CC(OCC)OCC the outcome was “inactive”.
With CC(C)C(=O)OCCc1ccccc1 the outcome was “inactive”.
With O=P(O)(O)OP(=O)(O)O the outcome was “inactive”.
In the case of CN(CCOc1ccc(NS(C)(=O)=O)cc1)CCc1ccc(NS(C)(=O)=O)cc1, the outcome is reported as “inactive”.
For O=C(NCCN1CCOCC1)c1ccc(Cl)cc1, the outcome was “inactive”.
For CCCCOC(=O)c1ccccc1, the outcome was “inactive”.
With C=C(C)C(=O)OCCNC(C)(C)C the outcome was “inactive”.
For ClCCCl, the outcome was “inactive”.
With Cc1cc2cc3c(C)cc(=O)oc3c(C)c2o1 the outcome was “inactive”.
In the case of CCCOC(OCCC)OCCC, the outcome is reported as “inactive”.
In the case of C=C(C)C(=O)OCc1ccccc1, the outcome is reported as “inactive”.
With CCOC(=O)c1ncn2c1CN(C)C(=O)c1cc(F)ccc1-2 the outcome was “inactive”.
For CCCCNc1ccc(C(=O)OCCN(C)C)cc1, the outcome was “inactive”.
With NS(=O)(=O)c1ccc(NC(=O)CCC(=O)O)cc1 the outcome was “inactive”.
With C=C(C)C1CCC(C)(O)CC1 (stereo not given) the outcome was “inactive”.
For Cc1c(I)c(=O)n(-c2ccccc2)n1C, the outcome was “inactive”.
In the case of Cc1cccc(C)c1OCC(C)N (stereo not given), the outcome is reported as “inactive”.
With Oc1ccccc1-c1nnco1 the outcome was “inactive”.
With CC(=O)Nc1cccc(C)c1 the outcome was “inactive”.
For CCCCCCCCC1CCC(=O)O1 (stereo not given), the outcome was “inactive”.
For OCCC(F)(F)C(F)(F)C(F)(F)C(F)(F)C(F)(F)C(F)(F)C(F)(F)C(F)(F)F, the outcome was “inactive”.
In the case of O=C(Nc1ccc(Cl)c(Cl)c1)C1CC1, the outcome is reported as “inactive”.
With O=C(CCNNC(=O)c1ccncc1)NCc1ccccc1 the outcome was “inactive”.
With c1ccc2c(c1)ccc1c3ccccc3ccc21 the outcome was “inactive”.
In the case of CCCCNC1CC(C)(C)NC(C)(C)C1, the outcome is reported as “inactive”.
With BrCCCCCBr the outcome was “inactive”.
For NCCN1CCOCC1, the outcome was “inactive”.
